This note sets out measurements from PMC5700166.

Test in all cases: protein-binding microarray (PBM); PBM: ~300 nM protein, 6 mM HEPES pH 7.8, 80 mM KCl, 0.5 mM EDTA, 0.5 mM EGTA, 6% glycerol, 35 ng/ul poly-dIdC, 1% milk, 1 h, room temperature; Ap Aiptasia and Nv Nematostella (sea anemones) / Co Capsaspora / Aq Amphimedon (sponge) / Dm Drosophila / Hu human; RHD is the Rel homology domain; high values mean tight binding
Conditions in all cases: dsDNA, one strand shown

For one assay, the target named is T1, GST-Ap-NF-kB RHD (Exaiptasia pallida (Aiptasia), UniProt A0A913YAJ5 2-422).
T1 sequence: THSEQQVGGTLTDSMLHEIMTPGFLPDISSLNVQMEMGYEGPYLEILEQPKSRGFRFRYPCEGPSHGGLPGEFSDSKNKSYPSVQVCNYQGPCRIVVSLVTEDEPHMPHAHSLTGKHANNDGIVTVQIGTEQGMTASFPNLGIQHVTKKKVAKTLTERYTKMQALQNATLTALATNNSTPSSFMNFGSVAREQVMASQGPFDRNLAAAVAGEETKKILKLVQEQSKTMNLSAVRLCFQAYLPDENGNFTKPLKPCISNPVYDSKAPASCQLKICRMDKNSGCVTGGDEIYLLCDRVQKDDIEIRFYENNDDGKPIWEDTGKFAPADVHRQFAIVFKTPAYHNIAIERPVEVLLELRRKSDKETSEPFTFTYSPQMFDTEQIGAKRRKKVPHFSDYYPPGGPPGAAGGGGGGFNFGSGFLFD

The target in assay [1] is T2, GST-Nv-NF-kB (Cys allele) (Nematostella vectensis, UniProt E5G601 2-411).
T2 sequence: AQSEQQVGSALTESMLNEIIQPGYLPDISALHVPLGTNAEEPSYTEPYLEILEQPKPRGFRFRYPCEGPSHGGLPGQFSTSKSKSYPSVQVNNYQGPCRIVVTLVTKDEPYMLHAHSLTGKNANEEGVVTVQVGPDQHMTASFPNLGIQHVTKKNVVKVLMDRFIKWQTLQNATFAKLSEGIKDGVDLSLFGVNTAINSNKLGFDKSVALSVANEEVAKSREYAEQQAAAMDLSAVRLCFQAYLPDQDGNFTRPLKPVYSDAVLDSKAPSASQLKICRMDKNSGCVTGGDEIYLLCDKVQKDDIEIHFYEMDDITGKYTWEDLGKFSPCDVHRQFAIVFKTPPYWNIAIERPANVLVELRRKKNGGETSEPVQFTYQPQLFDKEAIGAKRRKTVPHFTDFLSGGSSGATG

A further assay concerns the target T3, GST-Co-NF-kB (Capsaspora owczarzaki, UniProt F1ARL5 200-546).
T3 sequence: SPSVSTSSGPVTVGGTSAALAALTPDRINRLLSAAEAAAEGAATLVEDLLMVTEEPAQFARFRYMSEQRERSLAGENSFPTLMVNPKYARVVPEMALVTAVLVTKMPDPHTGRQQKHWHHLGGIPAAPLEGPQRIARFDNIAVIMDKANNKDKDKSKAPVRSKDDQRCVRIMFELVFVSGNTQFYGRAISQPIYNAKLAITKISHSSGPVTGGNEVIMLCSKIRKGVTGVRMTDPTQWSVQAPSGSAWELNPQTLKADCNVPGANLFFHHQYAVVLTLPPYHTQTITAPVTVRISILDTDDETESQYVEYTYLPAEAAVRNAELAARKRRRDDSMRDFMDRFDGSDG

Another assay deals with T4, GST-Dm-Relish (Drosophila melanogaster, UniProt Q94527 99-473).
T4 sequence: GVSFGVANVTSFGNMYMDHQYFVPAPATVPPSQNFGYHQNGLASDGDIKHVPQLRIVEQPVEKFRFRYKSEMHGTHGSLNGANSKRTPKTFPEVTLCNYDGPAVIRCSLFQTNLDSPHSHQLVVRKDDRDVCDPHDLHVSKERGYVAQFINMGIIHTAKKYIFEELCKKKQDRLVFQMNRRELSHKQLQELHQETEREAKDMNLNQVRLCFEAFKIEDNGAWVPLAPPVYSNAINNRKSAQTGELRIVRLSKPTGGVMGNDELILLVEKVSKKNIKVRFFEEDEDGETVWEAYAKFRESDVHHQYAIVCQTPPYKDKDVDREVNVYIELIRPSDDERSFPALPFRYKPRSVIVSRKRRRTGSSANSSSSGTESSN

In the next assay the target is T5, GST-Aq-NF-kB (Amphimedon queenslandica, UniProt A9Y5G7 2-389).
T5 sequence: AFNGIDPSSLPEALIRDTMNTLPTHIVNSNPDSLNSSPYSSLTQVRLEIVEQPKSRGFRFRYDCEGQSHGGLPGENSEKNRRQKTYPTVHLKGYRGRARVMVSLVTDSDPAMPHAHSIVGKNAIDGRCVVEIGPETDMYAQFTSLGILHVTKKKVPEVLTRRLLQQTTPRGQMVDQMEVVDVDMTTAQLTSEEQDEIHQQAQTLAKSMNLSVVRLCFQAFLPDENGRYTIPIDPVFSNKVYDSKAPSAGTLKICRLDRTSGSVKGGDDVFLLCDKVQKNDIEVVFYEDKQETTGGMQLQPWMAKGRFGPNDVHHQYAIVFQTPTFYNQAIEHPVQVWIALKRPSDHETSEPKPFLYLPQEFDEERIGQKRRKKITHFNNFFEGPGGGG

As for “CCGATTAACATCACGTTATTCCCTGATGTTAATCGGGTCTTGATTCGCTTGACGCTGCTG”, the binding signal with GST-Ap-NF-kB RHD amounted to 2.79 z-score; in assay [1], 2.96 z-score; in the assay with GST-Co-NF-kB it was 2.74 z-score; in the assay with GST-Dm-Relish, 4.77 z-score; with GST-Aq-NF-kB, 2.9 z-score.

For “CCGATTAACATCAGGGATTACCATGATGTTAATCGGGTCTTGATTCGCTTGACGCTGCTG”, the binding signal with GST-Ap-NF-kB RHD came to 3.4 z-score; in assay [1], 1.46 z-score; in the assay with GST-Co-NF-kB, 1.11 z-score; with GST-Dm-Relish, 6.01 z-score; with GST-Aq-NF-kB it was 3.67 z-score.

In the case of “CCGATTAACATCAGGGAAAACCATGATGTTAATCGGGTCTTGATTCGCTTGACGCTGCTG”, the binding signal in the assay with GST-Ap-NF-kB RHD was 3.89 z-score; in assay [1] it was 5.15 z-score; with GST-Co-NF-kB, 4.31 z-score; with GST-Dm-Relish it was 5.57 z-score; with GST-Aq-NF-kB, 5.29 z-score.

“CCGATTAACATCAGGGGGAGAGATGATGTTAATCGGGTCTTGATTCGCTTGACGCTGCTG”: the binding signal in the assay with GST-Ap-NF-kB RHD was 3.84 z-score; in assay [1], 3.66 z-score; in the assay with GST-Co-NF-kB, 5.69 z-score; in the assay with GST-Dm-Relish, 1.45 z-score; with GST-Aq-NF-kB, 3.54 z-score.

As to “CCGATTAACATCAAGTAAATCCCTGATGTTAATCGGGTCTTGATTCGCTTGACGCTGCTG”, the binding signal with GST-Ap-NF-kB RHD was 2.24 z-score; in assay [1], 2.71 z-score; with GST-Co-NF-kB, 1.22 z-score; with GST-Dm-Relish it was 7.89 z-score; with GST-Aq-NF-kB, 3.24 z-score.

With “CCGATTAACATCAGGCACTCCCCTGATGTTAATCGGGTCTTGATTCGCTTGACGCTGCTG”, the binding signal with GST-Ap-NF-kB RHD worked out at 4.75 z-score; in assay [1] it was 3.18 z-score; with GST-Co-NF-kB, 2.45 z-score; with GST-Dm-Relish it was 3.63 z-score; in the assay with GST-Aq-NF-kB, 4.71 z-score.

Take “CCGATTAACATCAGGGGGCGCACTGATGTTAATCGGGTCTTGATTCGCTTGACGCTGCTG”: the binding signal stood at 3.71 z-score in the assay with GST-Ap-NF-kB RHD; 3.04 z-score in assay [1]; 2.37 z-score in the assay with GST-Co-NF-kB; 4.13 z-score in the assay with GST-Dm-Relish; 4.79 z-score in the assay with GST-Aq-NF-kB.

Consider “CCGATTAACATCAGGCGATTCCCTGATGTTAATCGGGTCTTGATTCGCTTGACGCTGCTG”, for which the binding signal with GST-Ap-NF-kB RHD was 1.93 z-score; in assay [1] it was 2.99 z-score; in the assay with GST-Co-NF-kB it was 1.44 z-score; with GST-Dm-Relish it was 2.34 z-score; with GST-Aq-NF-kB, 3.88 z-score.

Take “CCGATTAACATCAGGAAACACCCTGATGTTAATCGGGTCTTGATTCGCTTGACGCTGCTG”: the binding signal with GST-Ap-NF-kB RHD was determined as 3.05 z-score; in assay [1], 2.79 z-score; in the assay with GST-Co-NF-kB, 1.1 z-score; with GST-Dm-Relish, 4.19 z-score; with GST-Aq-NF-kB, 6.01 z-score.

As for “CCGATTAACATCACGGGAACCCCTGATGTTAATCGGGTCTTGATTCGCTTGACGCTGCTG”, the binding signal stood at 5.04 z-score with GST-Ap-NF-kB RHD; 2.85 z-score in assay [1]; 1.9 z-score in the assay with GST-Co-NF-kB; 9.89 z-score with GST-Dm-Relish; 5.86 z-score with GST-Aq-NF-kB.

With “CCGATTAACATCAGGGGTCCCCATGATGTTAATCGGGTCTTGATTCGCTTGACGCTGCTG”, the binding signal was 4.7 z-score with GST-Ap-NF-kB RHD; 2.57 z-score in assay [1]; 1.99 z-score with GST-Co-NF-kB; 7.31 z-score with GST-Dm-Relish; 3.6 z-score with GST-Aq-NF-kB.

Turning to “CCGATTAACATCAGGGGGTAAAATGATGTTAATCGGGTCTTGATTCGCTTGACGCTGCTG”, the binding signal in the assay with GST-Ap-NF-kB RHD amounted to 4.43 z-score; in assay [1], 4.2 z-score; with GST-Co-NF-kB, 8.57 z-score; with GST-Dm-Relish, 3.24 z-score; with GST-Aq-NF-kB, 4.16 z-score.

“CCGATTAACATCAACTAATTCCCTGATGTTAATCGGGTCTTGATTCGCTTGACGCTGCTG”: the binding signal is 2.18 z-score with GST-Ap-NF-kB RHD; 4.19 z-score in assay [1]; 3.13 z-score with GST-Co-NF-kB; 1.91 z-score with GST-Dm-Relish; 3.44 z-score in the assay with GST-Aq-NF-kB.
